Key:
Assay in all cases: PBM binding z-score (relative to random genomic background probes); higher = stronger binding; sequences stand for … in GC…GCGATTGACAGCGTAGAATGAAGG
[1] = system: PPARg:RXRa DBDmut IVT, anti-RXR (DBD mutation: RXRa K156A/R161A, NR concentration 270 nM, RXRa partner concentration 90 nM)
Method in brief: (§1)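 Regression normalization was applied to scanned fluorescence from custom Agilent 4×180K protein-binding microarrays. Before scanning, arrays were incubated 1 h with ligand-free nuclear receptor dimers, and binding was detected with antibodies against each partner (one per run). Binding z-scores use the random background probes as reference.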

[2] = system: PPARg:RXRa IVT, anti-PPARg (NR concentration 270 nM, RXRa partner concentration 90 nM)
Method in brief: as §1

[3] = system: PPARg DBDmut:RXRa IVT, anti-PPARg (DBD mutation: PPARg1 K132A/R137A, NR concentration 270 nM, RXRa partner concentration 90 nM)
Method in brief: as §1

[4] = system: PPARg DBDmut IVT, anti-PPARg (DBD mutation: PPARg1 K132A/R137A, NR concentration 270 nM)
Method in brief: as §1

[5] = system: PPARg homodimer (NR concentration 180 nM)
Method in brief: as §1

[6] = system: PXR:RXRa (NR concentration 270 nM, RXRa partner concentration 90 nM)
Method in brief: as §1

[7] = system: PXR homodimer (NR concentration 270 nM)
Method in brief: as §1

[8] = system: RARa:RXR (NR concentration 270 nM, RXRa partner concentration 90 nM)
Method in brief: as §1

[9] = system: RARa homodimer (NR concentration 270 nM)
Method in brief: as §1

[10] = system: RARb:RXRa (NR concentration 270 nM, RXRa partner concentration 90 nM)
Method in brief: as §1

| Sequence | PBM binding z-score [1] | PBM binding z-score [2] | PBM binding z-score [3] | PBM binding z-score [4] | PBM binding z-score [5] | PBM binding z-score [6] | PBM binding z-score [7] | PBM binding z-score [8] | PBM binding z-score [9] | PBM binding z-score [10] |
| --- | --- | --- | --- | --- | --- | --- | --- | --- | --- | --- |
| TATACAGGGTCAAAGGCCAGAGTTCGAATGTCGA | 2.55 | 4.54 | 1.63 | 2 | 3.99 | 5.44 | 2.54 | 6.63 | 1.14 | 4.53 |
| GCTAGCAGGCCATATGGGTCACTCAATGACGGGC | 1.57 | 2.68 | -0.447 | -0.866 | -0.0235 | 0.585 | -0.337 | 1 | -0.311 | 1.62 |
| AGAATGAGGTTACCAAAGATCGGGGAAACGCTTG | 4.19 | 3.16 | 0.767 | -0.00143 | 0.441 | 1.3 | -0.247 | 1.86 | -0.246 | 2.09 |
| TATACAGGCTCAAAGGCCAGAGTACGAATGTCGA | -0.518 | 0.865 | 0.383 | 0.281 | -0.146 | -0.262 | -0.323 | -0.258 | 0.14 | 0.95 |
| CAAACTAGGTCAAAGGTCAAAGTGGAGCCAACCA | 8.72 | 9.15 | 3.29 | 1.05 | 7.6 | 7.01 | 2.04 | 8.86 | 5.25 | 5.8 |
| TCTAGTAGATCAAGCAGGTTAAGAAAGCCTGAGT | 1.47 | 0.398 | -0.251 | -0.0304 | 0.0496 | 0.277 | -0.142 | 0.334 | -0.0896 | -0.149 |
| TCGAATAGGTTACCAATGGGGCATTCAGCTTTCT | 2.41 | 1.12 | 0.24 | -0.411 | 0.402 | 0.725 | 0.0437 | 0.908 | 0.281 | 1.57 |
| CTCGAAAGGCCGGTTGAGGTGAGTATACGGATAA | -0.491 | -0.359 | -0.611 | -0.528 | -1.35 | -0.133 | -0.38 | 1.91 | -1.14 | 0.703 |
| TAGCCTAGGTCATTGGGCCAGTACAGTACGCATC | 2.86 | 3.89 | -0.0279 | 0.0815 | 1.12 | 1.71 | -0.112 | 2.12 | -0.528 | 3.67 |
| TAGCCTAGGTCATTGGGCCCGTATAGTACGCATC | 1.78 | 3.02 | 0.545 | -0.654 | 0.54 | 1.75 | 0.165 | 2 | -0.326 | 3.74 |
| GCGACTGTGGCAAAGCAGGTTACCATAAGGTTGG | 0.686 | 0.528 | -0.512 | -1.16 | -0.377 | -0.184 | -0.793 | -0.0448 | -0.9 | -0.0264 |
| ATCTCTACGTAACCAAGTTCAGTGAATGCCGAAC | -0.22 | 0.0113 | 0.854 | 0.806 | 0.739 | 1.29 | 1.4 | 0.427 | 0.401 | 0.836 |
| TCTGGTTGGTCAAAGGTCACACACTCGAAATGCG | 3.03 | 5.67 | 2.56 | 3.21 | 7.5 | 6.15 | 2.71 | 7.76 | 4.92 | 4.96 |
| GCGAATGGGGCATCAGCAGGTTACCATAACTTAA | 0.757 | 0.63 | -0.741 | -0.65 | 0.165 | 0.102 | -0.437 | 0.532 | -0.444 | 0.614 |
| ATCGAAAGGTCGAATGTGAGTATACCCACCCGAA | 0.065 | 1.47 | 1.15 | 0.649 | 1.56 | 2.5 | 0.558 | 2.9 | 0.346 | 3.72 |
| GCGACTGGGGCAAAGCAGGTTACCATGAGGTTGG | 4.46 | 3.79 | -0.666 | -1.4 | 0.0533 | 0.378 | -0.61 | 0.383 | -0.939 | 0.981 |
| ACTAGTTGGTCAGTTGAGGTCACACACAATTCGG | 1.58 | 2.98 | 1.37 | 0.982 | 3.72 | 5.67 | 2.39 | 4.98 | 1.56 | 3.54 |
| TCTTGTAGATCAAAGATTAAGAAAGCCGAAGCCT | 1.71 | 0.407 | 0.363 | 0.404 | -0.224 | 0.137 | -0.525 | 0.257 | 0.694 | -0.16 |
| CGAACTAGGTCATAACAGGACAGTGAAGGATGAT | 7.75 | 8.05 | 5.21 | 4.58 | 2.38 | 2.04 | 0.386 | 2.3 | 0.47 | 3.38 |
| CGTCAAAGTTCAACTAAGGTAACGGAAAGCACGC | 0.353 | 2.18 | 0.489 | 0.064 | 3.4 | 5.37 | 3.68 | 3.89 | 1.31 | 5.45 |
| ATCGAAAGGTCGAAGATGAGTATACCCACCCGAA | -0.341 | 1.22 | 0.714 | 0.471 | 1.15 | 1.97 | 0.241 | 2.66 | 0.939 | 3.69 |
| CCGGCTGGGGCATAAGGTTACCATAAGCCAGCCC | -0.781 | 0.196 | -2.71 | -2.08 | 1.02 | 0.131 | -0.484 | 1.23 | -0.82 | 1.62 |

| Sequence | PBM binding z-score [1] | PBM binding z-score [2] | PBM binding z-score [3] | PBM binding z-score [4] | PBM binding z-score [5] | PBM binding z-score [6] | PBM binding z-score [7] | PBM binding z-score [8] | PBM binding z-score [9] | PBM binding z-score [10] |
| --- | --- | --- | --- | --- | --- | --- | --- | --- | --- | --- |
| TCATATAGGTAAAGGTTAAAGTCGAACGATATGA | 3.98 | 4.07 | 1.37 | 1.86 | 1.53 | 2.1 | 0.481 | 3.21 | 1.26 | 2.67 |
| CAAACTAGGTCACCGGAAGGTCGAAGTCCGCATG | 8.58 | 9.05 | 2.73 | 2.92 | 3.05 | 3.91 | 0.000336 | 4.49 | 1.1 | 4.8 |
| CCTGCTAGGTTAATGGTCAGCTAAAGCAGCTCGC | 2.01 | 1.36 | -0.242 | -0.61 | 0.222 | -0.336 | -0.337 | 0.0339 | -0.547 | 1.26 |
| CATACAGGGTTAGCTAGGCCAGAGTAGGGACGGC | -0.169 | 0.541 | -0.056 | -0.72 | -0.367 | -0.275 | -0.684 | 0.13 | -0.529 | 1.07 |
| AGAATGAGGTTATACCTAGATCAGGGAAGAAAGT | 2.11 | 2.02 | 1.05 | 0.686 | 0.0294 | 0.87 | 0.227 | 1.44 | -0.0854 | 1.19 |
| ATCGAAAGGTCGTTAGGTGAGTATACAGAAAGGC | 0.388 | 2.1 | 1.14 | 1.04 | 1.51 | 2.9 | 0.99 | 3.2 | 0.848 | 3.53 |
| CCTACTGGGCCATCATGTCATTGATATCAACGTT | 4.06 | 4.28 | 0.246 | 0.754 | 0.785 | -0.129 | 0.119 | 0.097 | -0.0554 | 0.332 |
| CTACCAAGGTGAACAAGGTCGTGGATTACTATTC | 2.25 | 3.01 | 1.26 | -0.0966 | 1.98 | 2.46 | 0.298 | 2.92 | 0.0898 | 2.45 |
| GATACAGTGTCAGCTAGAGGCCAGAGTATGGAAA | -0.588 | 0.187 | 0.343 | -0.259 | -0.286 | -0.439 | -0.0774 | -0.0269 | -0.579 | 0.973 |
| TAGAGTAGGTTAGTCGGGGCATTCAGCCAACATA | 3.08 | 3.62 | 0.961 | 1.55 | 1.27 | 0.576 | 0.756 | 0.643 | 1.35 | 1.1 |
| CAAACTAGGTCACCGGAAGGTCAAAGTGCGCATG | 8.63 | 8.94 | 1.75 | 1.74 | 7.29 | 6.12 | 1.81 | 7.59 | 2.46 | 5.39 |
| TAGCCTAGGTCATATCGGGCCAGTATACGCTATA | 1.18 | 2.19 | 0.112 | 0.0699 | 0.54 | 2.18 | 0.0831 | 1.92 | -0.618 | 3.37 |
| AGAATGAGGTTATTAAGATCAGTGAATTGCGGTC | 3.14 | 2.61 | 0.948 | 0.175 | 1.22 | 1.37 | 0.788 | 1.35 | 0.44 | 1.31 |
| CCTACTGGGACAAAGGTCATTGATTCCAATGCTC | 5.4 | 7.14 | 1.81 | 1.06 | 4.59 | 5.27 | 2.24 | 6.06 | 2 | 4.45 |
| ATATGTCGGTTAAGGGTCATTCAGGTTGGTTCGC | 2.75 | 4.81 | 2.12 | 1.06 | 3.13 | 5.03 | 2.46 | 4.78 | 2.84 | 3.31 |
| CCTTTTAGTTGACCATAAGGGCAACCGAAGCTCG | 0.494 | 1.26 | 0.935 | 0.61 | 1.45 | 0.87 | 0.536 | 0.957 | 1.78 | 1.86 |
| ATCTGTAGGTAAGACTCAGTTCAGTGAAGAACGC | 1.14 | 0.619 | 1.11 | 1.11 | 0.0779 | 1.18 | 1.28 | 0.421 | 0.498 | 0.161 |
| CTCGAAAGGTCGTGCACAGGTGAGTATACCAAAC | 0.853 | 2.21 | 0.533 | 0.411 | 2.02 | 3.56 | 0.388 | 4.46 | 0.659 | 4.07 |
| ATTGAAAGGTCGAGGTGAGTATAGAGAAAGGGAA | 0.763 | 2.77 | 1.27 | 1.65 | 2.49 | 2.7 | 0.738 | 3.64 | 1.83 | 4.28 |
| CCTATTAGTTGACCGTAAGGGCAACCGAAGCTCG | 0.0924 | 0.672 | 0.0839 | -0.0421 | 1.63 | 0.919 | 0.939 | 1.35 | 1.56 | 1.91 |
| TCTTGTAGAACAGCAGGTTAAGAAAGCTGGCCAA | 1.67 | 0.554 | -0.871 | -0.593 | -0.509 | 0.0552 | -0.772 | -0.0223 | -1.16 | 0.0879 |
| GCTATTAGTTGAAAGGGCATCCGAATGATTCTCG | 0.6 | 0.576 | 0.336 | 0.482 | 1.17 | 0.67 | 0.374 | 1.21 | 0.477 | 1.65 |

Source: the supplement of paper PMC6555819
